According to PubChem BioAssay:

Test: budding yeast growth modifiers under rapamycin – strain BY4716, OD600, 96 h, primary screen (AID 1091); note: test concentration not given here
Settings: S. cerevisiae BY4716 + rapamycin, higher = more signal, called active from +8 up or from −8 down

z-score, inactive:
COC(=O)c1c2oc(c1C(=O)OC)C(=O)N[C@@H](C(C)C)Cn1cc(nn1)C1(CCCCC1)NC(=O)N[C@H](CO)CC2 -0.538
COc1ccccc1CN1C(=O)c2ccccc2[C@@]2(Cc3ccccc3N(CCCN(C)C)C2=O)[C@@H]1c1ccc(CO)cc1 -1.35
COC(=O)[C@@]1(Cc2ccc(OC)cc2)[C@H]2c3cc(C(=O)N(C)C)n(Cc4ccc(C(F)(F)F)nc4)c3C[C@H]2CN1C(=O)c1ccccc1 0.473
CC(CO)N1C(=O)[C@@H]2C3C(=O)OCCC/C=C\[C@H]3OC23C=CCN(CCN2CCOCC2)C(=O)[C@@H]13 (stereo partly drawn) -0.215
CCOC(=O)C1=C[C@@H](C(C)C)N(S(=O)(=O)c2ccc(C)cc2)[C@H]1c1ccccc1F 7.3
O=C1O[C@@H](c2ccccc2)[C@@H](c2ccccc2)N2[C@@H](c3ccccc3OCCO)[C@]3(C(=O)Nc4ccc(C#CC5(O)CCCCCC5)cc43)[C@@H](C(=O)N3CCN(c4ncccn4)CC3)[C@H]12 7.62
COC(=O)c1c(CC[C@@H](CO)NC(=O)N[C@@H](Cc2ccccc2)Cn2cc(-c3ccccn3)nn2)oc(C(=O)N2CCOCC2)c1C(=O)OC -0.593
COc1ccc(C(O)C2C=CC3C(=O)N(C)C(=O)C3N2N(c2ccccc2)c2ccccc2)c2ccccc12 (stereo not drawn) 0.375
CS(=O)(=O)CCOC(=O)C1=CC(CCCO)=CC(c2ccc(CN3CCCC3)cc2)N(Cc2cccc(OC(F)(F)F)c2)C=C1C(=O)OCCS(C)(=O)=O (stereo not drawn) -0.805
C=CC[C@]1(C(=O)N2CCOCC2)N=C(c2ccc(OCCCO)cc2)O[C@H]1c1ccccc1N=[N+]=[N-] 0.206
CCCCN1CC=CC23O[C@@H]4/C=C\CCCOC(=O)C4[C@H]2C(=O)N(CCCCCO)[C@@H]3C1=O (stereo partly drawn) -0.8
O=C(O)[C@@]1(CCS(=O)(=O)c2ccccc2)N=C(c2ccc(OCCCO)cc2)O[C@H]1c1ccccc1 -0.934
COc1ccc([Si](C)(C)[C@@H]2[C@@H](CC(=O)N3Cc4ccccc4C[C@H]3CO)O[C@]3(C(=O)N(Cc4cccc(N5CCC5=O)c4)c4ccccc43)[C@H]2C)cc1 1.59
O=C1OCCC=C[C@H]2OC34C=CCN(c5ccc(Cl)cc5)C(=O)[C@H]3N(CCCO)C(=O)[C@@H]4C12 (stereo partly drawn) 0.0341
CCCCCCCCCCC(O)C1C=CC2C(=O)NC(=O)C2N1Nc1ccc(Cl)cc1Cl (stereo not drawn) 0.309
C=CCC(OC(C)=O)[C@@H]1[C@@H](N(Cc2ccc(-c3ccccc3)cc2)C(=O)Cc2ccc(F)cc2)c2cc(OCCCO)ccc2N1C(=O)c1ccc2ccccc2c1 (stereo partly drawn) 0.14
COCC(=C=CC[C@H](O)c1cccc(OCCO)c1)C[C@H](O)c1cc(Cl)cc(Cl)c1O -0.225
Cc1ccc(/C=C/C=O)cc1 -0.141
C=C(CCCC)/C(=C/C[C@H](OC(C)=O)c1ccc(OCCO)cc1)c1cnc2ccccc2c1 -0.434
COc1cc2c(cc1O)C=[N+](Cc1cc3c(cc1Br)OCO3)CC2 -0.208
CCCCCCc1nc(-c2ccc(-c3ccc(Cl)c(Cl)c3)o2)c(C)c2c1[Si](C(C)C)(C(C)C)OC2 0.0962
COCCCNC(=O)[C@]1(Cc2ccccc2)N=C(c2ccc(OCCCO)cc2)O[C@@H]1c1ccccc1CN=[N+]=[N-] 0.842
[N-]=[N+]=Nc1ccccc1C[C@@]1(C(=O)N2CCCCC2)N=C(c2ccc(OCCCO)cc2)O[C@@H]1c1ccccc1 0.737
C=CCN(Cc1ccccc1)C(=O)C(c1cccs1)N(C(=O)/C=C\C(=O)O)c1ccc(CCOCCO)cc1 (stereo not drawn) -0.391
[N-]=[N+]=NCc1ccccc1[C@H]1OC(c2ccc(OCCCO)cc2)=N[C@@]1(Cc1ccccc1)C(=O)N1CCCCC1 1.32
CC(C)(C)OC(=O)CC[C@]1(C(=O)NCCN2CCOCC2)COC(c2ccc(OCCCO)cc2)=N1 -0.342
COC(=O)[C@@]1(Cc2ccc(OC)cc2)[C@H]2c3cc(C(=O)N4CCCC4)n(CCCNc4ncc(C(F)(F)F)cc4Cl)c3C[C@H]2CN1C(=O)c1ccccc1 1.35
COCCOC(=O)N1C(=O)[C@@]2(c3ccccc31)[C@H](C(N)=O)[C@H]1C(=O)O[C@H](c3ccccc3)[C@H](c3ccccc3)N1[C@@H]2c1ccc(O)cc1 0.695
